Source: PubChem BioAssay (several laboratories)
MITF act – increases MITF-driven TRPM1 promoter luciferase signal; hit rate 0.75% among 300,000; SK-MEL-5 TRPM1-promoter luciferase, 24 h; % of positive control, neutral wells = 0; activation, % at 12.5 µM; AID 588334;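 active means mean activation of at least 80% with every replicate also reaching 80%; inconclusive means mean reaches 80% but some replicate falls short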;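 further: 0% = neutral control wells and 100% = parthenolide positive control wells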
esBAF inh – blocks esBAF chromatin remodeling in mouse ES cells. hit rate 2% among 350,000. reporter increase, % at 12.5 µM. Bmi1-luciferase knock-in reporter, 24 h; 100% = twice the neutral-well signal; in the data active means activation above about 40%; inconclusive means no clear call, values can overlap the other calls;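 further: 0% = median of the plate's neutral control wells and 100% = double that signal; a rise in the Bmi1 reporter signal indicates esBAF inhibition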
APOBEC3A inh – blocks human APOBEC3A ssDNA deamination; P31941; recombinant A3A, FAM/TAMRA ssDNA deamination fluorescence; inhibition, % at 20 µM; hit rate 0.41% among 330,000; AID 493011;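 active means at least 40% inhibition at 20 µM here, with at most 30% in a related deaminase screen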;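 further: plate controls were A3A with DMSO for no effect and wells lacking A3A enzyme for full effect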
Target sequence (P31941 whole entry, looked up): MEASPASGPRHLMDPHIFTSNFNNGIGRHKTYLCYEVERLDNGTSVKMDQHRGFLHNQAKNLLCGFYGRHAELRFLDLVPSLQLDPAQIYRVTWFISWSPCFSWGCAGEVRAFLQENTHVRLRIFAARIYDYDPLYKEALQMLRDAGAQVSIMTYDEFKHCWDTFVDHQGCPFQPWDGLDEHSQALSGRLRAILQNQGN
PHOSPHO1 inh – inhibitors of human PHOSPHO1 phosphatase | recombinant PHOSPHO1, absorbance phosphatase assay | inhibition, % at 13.3 µM | hit rate 1.1% among 290,000 | AID 1565; in the data active means inhibition above about 60%
Target sequence (Q8TCT1 whole entry, looked up): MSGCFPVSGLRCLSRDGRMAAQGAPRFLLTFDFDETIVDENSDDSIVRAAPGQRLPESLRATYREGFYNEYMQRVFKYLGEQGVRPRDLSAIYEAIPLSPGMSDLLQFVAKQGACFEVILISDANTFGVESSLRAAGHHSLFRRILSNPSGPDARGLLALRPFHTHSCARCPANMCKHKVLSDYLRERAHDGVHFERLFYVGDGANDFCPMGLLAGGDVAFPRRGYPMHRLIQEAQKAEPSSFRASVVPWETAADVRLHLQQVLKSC
Wnt act – Wnt/beta-catenin pathway activation | Wnt/beta-catenin reporter cell assay, activator, plate reader | activation, % at 9.35 µM | hit rate 1.2% among 300,000; in the data active means activation above about 30%, passing the limit was not always enough; inconclusive means no clear call, values can overlap the other calls;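 further: 0% = neutral control wells and 100% = positive control wells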
A3G deaminase – inhibitors of human APOBEC3G DNA deaminase; Q9HC16; recombinant A3G, ssDNA deamination FAM/TAMRA fluorescence; inhibition, % at 20 µM; hit rate 0.28% among 330,000; AID 493012;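 active means inhibition of at least 40% at 20 µM, with no more than 30% in the related APOBEC3A deaminase screen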;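 further: plate controls were DMSO wells with A3G for no effect and wells lacking A3G enzyme for full effect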
* marks the source's active call; other numbers are inactive results; ? = inconclusive; . = no result shown; ! = repeats disagree. Only some compounds are listed: those with a hit (about 3.6% of all), similar ones and a draw of the others.

SMILES	MITF act	esBAF inh	APOBEC3A inh	PHOSPHO1 inh	Wnt act	A3G deaminase
CCNC(=O)[C@H]1[C@H](CO)[C@H]2Cn3c(ccc(C4=CCCC4)c3=O)[C@H]2N1CC1CC1	.	7	.	.	.	.
C=CCNC(=O)c1ccc(Cn2c(=S)[nH]c3cc4c(cc3c2=O)OCO4)cc1	.	14	-1	-76	6	-3
C[C@H]1CN([C@@H](C)CO)C(=O)Cc2cc(NC(=O)NC3CCCCC3)ccc2O[C@H]1CN(C)Cc1ccncc1	.	4	.	.	.	.
Nc1ccccc1C(=O)NNC1=C(C(=O)C(F)(F)F)CCC1	.	.	-2	29	68*	-3
C[C@@H]1CCCCO[C@@H](CN(C)C(=O)Nc2ccc3c(c2)OCO3)[C@H](C)CN([C@H](C)CO)C(=O)c2cc(NC(=O)c3ccccc3)ccc2O1	.	17	.	.	.	.
COC(=O)[C@@H]1[C@@H](CO)[C@@H]2Cn3c(ccc(C4=CCCCC4)c3=O)[C@@H]2N1C(=O)C1CCCC1	.	-1	.	.	.	.
CNC(=O)C[C@H]1CC[C@@H]2[C@@H](COc3ccc(NC(=O)c4ccccc4F)cc3C(=O)N2C)O1	.	0	.	.	.	.
c1ccc(-c2nc3ccccn3c2-c2ccccc2)cc1	-4	.	0	.	43*	-5
COc1ccc(CCNS(=O)(=O)CCNC(=O)c2ccccc2)cc1	0	4	3	.	0	8
COc1ccccc1N1CCN(S(=O)(=O)c2cc(Br)cnc2N)CC1	-1	3	-2	64*	-1	-5
CCOC(=O)C1(Cc2cccc(OC)c2)CCCN(C(=O)CCN2CCCO2)C1 (stereo unspecified)	76	68*	-3	51	22	0
C[C@@H]1CN([C@@H](C)CO)C(=O)Cc2cc(NC(=O)Cc3cn(C)c4ccccc34)ccc2O[C@@H]1CN(C)C(=O)NC1CCCCC1	.	1	.	.	.	.
CCOC(=O)c1cc(-c2ccccc2C)nn1Cc1cc(C)no1	71	46*	0	.	15	-2
COc1ccc(OC)c(CCNC(=O)C(C)n2nc(C)c3c(C)n(-c4ccccc4)nc3c2=O)c1 (stereo unspecified)	-5	-3	0	70*	-2	4
CCC(C(=O)NC1CC1)n1nc(C)c2c(C)n(-c3ccccc3)nc2c1=O (stereo unspecified)	-14	1	1	65*	-1	4
COc1ccc(C(=O)NCCn2cc(SCC(=O)NCc3ccco3)c3ccccc32)cc1	4	52*	-3	62*	.	-9
CCCNC(=O)N(C)C[C@@H]1Oc2ncc(C#C[C@@H](C)O)cc2C(=O)N([C@@H](C)CO)C[C@@H]1C	.	-5	.	.	.	.
CCC(C)(C)NC(=S)Nc1ccc(-c2nc3ccc(C)cc3s2)cc1	31	.	-2	5	6	-9
Cc1ccc(/C=N/Nc2nc(C(C)(C)C)cs2)o1	85*	?	0	-6	5	-6
Cc1ccc(C)c(-n2c(-c3ccc4c(c3)OCO4)n[nH]c2=S)c1	2	-2	0	96*	.	10
Cc1ccc(NC(=O)c2cc(=O)c3ccccc3o2)cc1	41	56*	3	15	?	0
Cc1ccnc(NC(=O)Cc2ccc(-c3ccccc3)cc2)c1	51	.	-3	9	15	-11
CO[C@@H]1CN(C)C(=O)c2cc(NS(=O)(=O)c3cn(C)cn3)ccc2OC[C@@H](C)N(Cc2cccc(F)c2)C[C@H]1C	.	-3	.	.	.	.
O=C(Cc1ccc(Cl)cc1)NNC(=S)NC(=O)c1cccs1	-3	-3	-2	-122	0	-2
O=C(NCc1cccs1)c1cc(-c2ccccc2)on1	99*	40	-5	3	.	-2
SMILES	MITF act	esBAF inh	APOBEC3A inh	PHOSPHO1 inh	Wnt act	A3G deaminase
CO[C@H]1CN(C)C(=O)c2cc(NC(=O)c3cccc(F)c3)ccc2OC[C@H](C)N(CC2CC2)C[C@@H]1C	.	-2	.	.	.	.
CCOC(=O)c1ccc(NC(=O)C2CC3CCC2C3)cc1 (stereo unspecified)	.	.	-1	.	46*	-7
O=C1CC(c2ccc(O)cc2)Oc2ccccc21 (stereo unspecified)	83*	24	-2	.	-2	-14
Cc1occc1C(=O)N/N=C/c1cccc2ccccc12	97*	69*	-2	9	18	-11
CCC(=O)N(C)C[C@H]1Oc2ncc(-c3ccc(F)cc3)cc2C(=O)N([C@H](C)CO)C[C@H]1C	.	2	.	.	.	.
COc1ccccc1-c1cnc2c(c1)C(=O)N([C@H](C)CO)C[C@H](C)[C@@H](CN(C)Cc1ccncc1)O2	.	3	.	.	.	.
c1ccc(Oc2cccc(OCCn3cncn3)c2)cc1	-3	.	-2	-14	3	-1
CC(=O)N(C)C[C@H]1Oc2cc(-c3cncnc3)ccc2S(=O)(=O)N([C@@H](C)CO)C[C@@H]1C	.	1	.	.	.	.
C[C@@H]1CN([C@H](C)CO)C(=O)Cc2cc(NC(=O)NC3CCCCC3)ccc2O[C@H]1CN(C)C(=O)Nc1ccccc1	.	-2	.	.	.	.
COC(=O)c1ccc(N2CCN(CC(=O)c3ccc(-c4ccccc4)cc3)CC2)c([N+](=O)[O-])c1	-17	48*	-2	32	.	-4
Cc1ccc(-c2cnn(-c3cccc([N+](=O)[O-])c3)c2N)cc1	64	83*	-2	19	.	-2
COc1ccc(S(=O)(=O)n2ccc(-c3cnc(-c4ccccc4)s3)n2)cc1	59	21	2	7	41*	-2
C#CCOC(=O)CCCC(=O)Nc1ccccc1OC	1	0	-5	-33	50*	-5
CCC(=O)N/C(N)=N/c1nc2ccccc2o1	?	.	0	27	11	-2
OCC1CCCN(C(=S)Nc2ccc(Oc3ccccc3)cc2)C1 (stereo unspecified)	53	82*	0	50	9	-5
COc1ccccc1N1CCN(C(=O)Nc2cccc(Cl)c2)CC1	27	13	0	13	-2	-5
CSc1ccccc1NC(=S)NCc1ccc(Cl)cc1	7	59*	6	11	13	-9
C[C@@H]1CCCCO[C@@H](CN(C)S(=O)(=O)c2cn(C)cn2)[C@H](C)CN([C@@H](C)CO)C(=O)c2cc(NC(=O)Nc3ccc4c(c3)OCO4)ccc2O1	.	31	.	.	.	.
CCCCCCc1c(O)nc(SCCN2CCOCC2)[nH]c1=O	-3	10	3	68*	-2	-1
CN1C(=O)c2cc(NC(=O)c3cnccn3)ccc2OC[C@@H]2O[C@@H](CC(=O)O)CC[C@H]21	.	-1	.	.	.	.
CCCNC(=O)C[C@H]1C[C@@H]2c3cc(NS(C)(=O)=O)ccc3O[C@@H]2[C@@H](CO)O1	.	2	.	.	.	.
C[C@H]1CN([C@@H](C)CO)C(=O)c2cc(-c3ccccc3)cnc2O[C@H]1CN(C)C(=O)Cc1ccccn1	.	-1	.	.	.	.
COc1ccc(C#Cc2cnc3c(c2)C(=O)N([C@H](C)CO)C[C@H](C)[C@H](CN(C)S(=O)(=O)c2cccs2)O3)cc1OC	.	7	.	.	.	.
Cc1cc(OCC(F)(F)C(F)(F)C(F)(F)C(F)F)nc(N)n1	.	50*	4	33	29	0
CC1CC(C)CN(CCCNC(=O)c2ccc(CNS(=O)(=O)c3ccc(F)cc3)cc2)C1 (stereo unspecified)	12	8	0	75*	0	1
COc1cccc(-c2ncc3ccccc3c2COC(=O)N2CCCCC2)c1	16	2	-2	.	-6	-12
COc1ccc(CN(C)C[C@H]2OCCCC[C@H](C)Oc3ccc(NC(=O)Nc4ccc(OC)cc4)cc3C(=O)N([C@H](C)CO)C[C@H]2C)cc1	.	-5	.	.	.	.
S=c1[nH]nc(-c2cccnc2)o1	.	-5	1	90*	.	-2
